Our source for the AC50 and outcome values is PubChem BioAssay (EPA / NIEHS).

Calls of active or inactive are those of the source. How the source made its calls: active means hit-call score of the fitted dose curve at least 0.9, where 1 is the maximum; inactive means score below 0.9.

Read-out in the test: Interleukin-8 (IL8), CXCL8 (gene 3576)
The test can be described thus: BSK_3C_IL8: BioMAP Diversity Plus: 3C Assay for Interleukin-8 (IL8) Biomarker Activity (AID 2283020). The note with it: primary human endothelial cells (HUVEC); actives raise or lower the signal. As to the method:
BSK_3C is a cell-based, multiplexed-readout assay that uses umbilical vein endothelium, a human vascular primary cell, with measurements taken at 24 hours after chemical dosing in a 96-well plate.BSK_3C_IL8 is an assay component measured in the BSK_3C assay. It measures IL-8 antibody related to regulation of gene expression using ELISA technology.Data from the assay component BSK_3C_IL8 was analyzed into 1 assay endpoint. This assay endpoint, BSK_3C_IL8, was analyzed with bidirectional fitting relative to DMSO as the negative control and baseline of activity. Using a type of binding reporter, gain or loss-of-signal activity can be used to understand changes in the signaling as they relate to the gene CXCL8. Furthermore, this assay endpoint can be referred to as a primary readout, because this assay has produced multiple assay endpoints where this one serves a signaling function. To generalize the intended target to other relatable targets, this assay endpoint is annotated to the cytokine intended target family, where the subfamily is interleukins.
The levels of cell surface (or secreted, indicated by the prefix "s") biomarker endpoints were measured by ELISA. Overt cytotoxicity to cells in confluent adherent cultures (all systems other than the BT system) was assessed by measuring total protein levels using sulforhodamine B (SRB) staining in parallel cultures at the time of biomarker measurements, indicated as SRB endpoints. For proliferation assays for adherent cell types, individual cell types are cultured at sub-confluence and relative cell numbers quantified by SRB staining at time points optimized for each system (48 h: 3C and CASM3C systems; 72 h: BT and HDF3CGF systems; 96 h: SAg system). SRB was performed by staining cells with 0.1% SRB after fixation with 10% TCA and reading wells at 560 nm.Viability and proliferation of PBMC (T cells) was quantified by Alamar Blue reduction for the SAg and BT systems. For PBMC viability (referred to as PBMC Cytotoxicity within the assay endpoint names), cells were plated (75,000/well in a 96-well plate) and then chemical samples added for 1 h before addition of activators, SEB and TSST-1 (20 ng/mL final concentration each). Cells were incubated for 90 h. Then, Alamar Blue (20 uL/well) (Invitrogen, Cat DAL1100) was added for 6 h, and the plates were read with a fluorescence microplate reader at 546/580 nm (excitation/emission). For PBMC proliferation, cells were plated and activated as above but incubated for only 16 h prior to addition of Alamar Blue. Plates were read after 6 h.
For `[Cl][Sn]([c]1ccccc1)([c]1ccccc1)[c]1ccccc1`, the AC50 is 0.298 µM (active).
For `CCOP(=O)(OCC)OC(=CCl)c1ccc(Cl)cc1Cl`, the half-maximal activity concentration (AC50) is 3.97 µM (active).
As to `Cc1cc(Cl)ccc1OC(C)C(=O)O` (stereo not given), the result was inactive.
Take `Cc1cccc(OP(=O)(Oc2cccc(C)c2)Oc2cccc(C)c2)c1`: the result was inactive.
For `N#Cc1cccnc1`, the outcome was inactive.
Same read-out and setting: in the case of `CCCCCCCCCCCCc1cccc(S(=O)(=O)O)c1` it was “inactive”; in that of `Oc1c(Br)cc(Br)cc1Br`, “inactive”; in that of `COc1ccccc1N`, “inactive”.
On to `Oc1ccc(Cc2ccc(O)cc2)cc1`, for which the result was inactive.
The same measure, in the same setting: then `CC(C)N(C(=O)CCl)c1ccccc1`, with “inactive”; and `CCOP(=O)(OCC)SCCSCC`, with “inactive”.
The same measure, in the same setting: in the case of `OC(Cc1ccccc1Cl)(Cn1[nH]cnc1=S)C1(Cl)CC1` (stereo not given) it was “inactive”.
As to `O=c1oc2ccccc2c(O)c1C(CC(O)c1ccc(-c2ccc(Br)cc2)cc1)c1ccccc1` (stereo not given), the result was inactive.
As to `O=S(=O)(c1ccc(Cl)cc1)c1cc(Cl)c(Cl)cc1Cl`, the AC50 was 3.97 µM (active).
In the case of `O=[N+]([O-])c1cccc2ccccc12`, the outcome was inactive.
On the same count and under the same terms, then `CC1(C)[C@H](C(=O)O[C@H](C#N)c2cccc(Oc3ccccc3)c2)[C@@H]1/C=C(\Cl)C(F)(F)F`, with “inactive”; and `CC(C)(COCC1CO1)COCC1CO1` (stereo not given), with “inactive”.
In the case of `c1ccc(-c2cccc(-c3ccccc3)c2)cc1`, the AC50 is 7.45 µM (active).
As for `O=C(O)COc1cc(Cl)c(Cl)cc1Cl`, the outcome was inactive.
Still for that read-out and setting: then `CN(C)C(=S)S`, with “inactive”; and `Oc1cccc(-c2ccccc2)c1`, with “inactive”; and `CC(C)(C)c1ccccc1O`, with “inactive”.
On to `Oc1c(Cl)cc(Cl)cc1Cl`, for which the outcome was inactive.
The same measure, in the same setting: then `CCCCOC(=O)COC(=O)c1ccccc1C(=O)OCCCC`, with “inactive”.
Same read-out and setting: in the case of `O=C(Cc1ccccc1)OCCc1ccccc1` it was “inactive”; in that of `Cc1ccc(OP(=O)(Oc2ccc(C)cc2C)Oc2ccc(C)cc2C)c(C)c1`, “inactive”.
Take `CC(C)O.CC(C)O.OCCN(CCO)CCO.OCCN(CCO)CCO.[Ti]`: the result was inactive.
Regarding `CCOC(=O)CC(=O)CCl`, the concentration at half-maximal activity (AC50) is 3.97 µM (active).
As for `COCC(=O)N(c1c(C)cccc1C)[C@H](C)C(=O)OC`, the outcome was inactive.
`O=C(CCl)NCO`: the result was inactive.
With `C[C@]12CC[C@@H](O)C[C@@H]1CC[C@@H]1[C@@H]2CC[C@]2(C)C(=O)CC[C@@H]12`, the outcome was inactive.
On the same count and under the same terms, then `Cc1cc(Cl)ccc1N`, with “inactive”.
Regarding `C#CCOC(=O)/C=C(C)/C=C/CC(C)CCCC(C)C` (stereo not given), the AC50 was 0.0524 µM (active).
As to `C=CC(Cl)CCl` (stereo not given), the result was inactive.
On the same count and under the same terms, in the case of `CCC(C)(C#N)N=NC(C)(C#N)CC` (stereo not given) it was “inactive”.
Same read-out and setting: then `O=C(N[C@H]1CN2CCC1CC2)c1ccc2c(c1)OCCO2`, with “inactive”.
With `Cc1cc(C(C)(C)c2ccc(O)c(C)c2)ccc1O`, the AC50 is 18.2 µM (active).
For `O=[N+]([O-])c1ccc(Nc2ccccc2)cc1`, the outcome was inactive.
With `O=S(=O)(C(Cl)(Cl)Cl)C(Cl)(Cl)Cl`, the AC50 was 5.32 µM (active).
`OC(Cc1ccccc1Cl)(Cn1cncn1)C1(Cl)CC1` (stereo not given): the outcome was inactive.
